# Assay results from PubChem BioAssay AID686977 (Southern Research Specialized Biocontainment Screening …, 2013).
# In all, about 9,400 compounds went through this assay and fewer than 10 were called active. Not shown: some 5% with an inconclusive outcome. How the calls were made is not given here. Only a sample is shown. Potency and affinity values are given separately.
# Test: Vibrio cholerae quorum sensing activators, luminescence (AID 686977)
# Conditions: V. cholerae quorum sensing reporter, 6 h, hits give high values; dose 50, dose unit µM unless noted
row,SMILES,luminescence
1,CC(C)OC(=O)c1nnc(Cc2ccc(F)cc2)o1,0 (inactive)
2,CC(NC(=O)c1ccccc1Br)c1ccc2c(c1)CCCC2 (stereo not given),40 (inactive)
3,Cc1ccc(C(=O)CC(C(=O)O)c2cn(CCC#N)c3ccccc23)cc1 (stereo not given),40 (inactive)
4,CCC(C)c1ccc(-c2cc(C(=O)OCC(=O)Nc3cc(C)on3)c3ccccc3n2)cc1 (stereo not given),0 (inactive)
5,CCc1cccc(C)c1NC(=O)CN1C(=O)c2ccccc2S1(=O)=O,200 (inactive)
6,N#Cc1nc(-c2cccc3ccccc23)oc1N1CCCCC1,0 (inactive)
7,Cc1ccn2cc(CCNC(=O)C3CCCCC3)nc2c1,0 (inactive)
8,Cc1c(NC(=O)CSc2nnc3sc4ccccc4n23)c(=O)n(-c2ccccc2)n1C,40 (inactive)
9,COC(=O)/C(=C\Nc1ccccc1N)c1ncc(C(F)(F)F)cc1Cl,40 (inactive)
10,COc1ccc(C(=O)NC(Cc2ccccc2)c2ccc3c(c2)OCCCO3)cc1 (stereo not given),0 (inactive)
11,O=C(O)c1ccc(NS(=O)(=O)c2cccc3cccnc23)cc1,0 (inactive)
12,CCCNS(=O)(=O)c1ccc(CCC(=O)N2CCN(c3ccc(OC)cc3)CC2)cc1,0 (inactive)
13,O=C(c1ccco1)N1CCN=C1SCc1ccccc1Cl,0 (inactive)
14,Oc1c(C(c2cccs2)N2CCN(c3cccc(Cl)c3)CC2)sc2ncnn12 (stereo not given),40 (inactive)
15,COc1ccc(C(=O)NCCn2cc(SCC(=O)NCc3ccco3)c3ccccc32)cc1,0 (inactive)
16,CCn1c(SCC(=O)NCCc2ccccc2)nnc1-c1ccco1,0 (inactive)
17,COc1cc(OC)cc(-c2cc(N)n(S(=O)(=O)Cc3ccccc3)n2)c1,40 (inactive)
18,CCC(=O)N=c1sc2c(C)cc(C)cc2n1CC(=O)OC,0 (inactive)
19,Cc1ccc2[nH]c(=O)c(CN(CCCN(C)C)C(=O)Nc3ccc(Cl)cc3)cc2c1,0 (inactive)
20,CC(=O)c1sc(NC(=O)c2ccccc2F)nc1C,80 (inactive)
21,CC(C)N(Cc1nc(-c2ccccc2)no1)C(=O)c1ccc(Cl)cc1,0 (inactive)
22,O=C(O)C1CCC(=O)N(C2CCCCC2)C1c1ccccc1 (stereo not given),0 (inactive)
23,Cc1ccn(CCSCC(=O)O)n1,0 (inactive)
24,CCc1ccc(-c2cc(C(F)(F)F)n3nc(C(=O)Nc4c(C)nn(Cc5ccccc5C)c4C)cc3n2)s1,0 (inactive)
25,Cc1cccc2cc(CN(Cc3cccs3)Cc3nnnn3Cc3ccccc3)c(=O)[nH]c12,0 (inactive)

row,SMILES,luminescence
1,CC(=O)c1cccc(N(CC(=O)O)S(C)(=O)=O)c1,40 (inactive)
2,CCN(CC)CCN1C(=O)C(=O)/C(=C(/O)c2c(C)[nH]c(C(=O)OC)c2C)C1c1cccs1 (stereo not given),0 (inactive)
3,COc1ccc2nc(SCc3nc(N)nc(Nc4ccccc4)n3)[nH]c2c1,40 (inactive)
4,CCOc1ccc(N(CC(=O)NC(C)(C)C)C(=O)c2ccco2)cc1,40 (inactive)
5,CCOC(=O)c1c(C)c(C(=O)NCC2CCCO2)c(C)n1CC (stereo not given),0 (inactive)
6,O=C(NCCC1=CCCCC1)c1ccc(F)c(S(=O)(=O)N2CCOCC2)c1,0 (inactive)
7,BrC(=C\c1ccccc1)/C=N/N1CCN(Cc2ccccc2)CC1,0 (inactive)
8,COC(=O)c1c(C)[nH]c(C)c1-c1ccccc1Cl,0 (inactive)
9,CCOC(=O)C(=CNc1cc(C)nn1-c1ccc(C)cc1)C(=O)OCC,40 (inactive)
10,CCc1nc(SCC(N)=O)c2c(=O)n(C)c(=O)n(C)c2n1,40 (inactive)
11,COC(=O)c1ccc(Oc2ccc(C(C)(C)C)cc2)c([N+](=O)[O-])c1,0 (inactive)
12,Cc1ccc(C(=O)c2ccc([N+](=O)[O-])cc2)cc1C,40 (inactive)
13,COC(=O)c1c(NC(=O)C2CC2)sc2c1CCCC2,40 (inactive)
14,CS(=O)(=O)N(CC(=O)NCCC1=CCCCC1)C1CCCCC1,40 (inactive)
15,O=C(CSc1nnc(C2CC2)n1Cc1ccccc1)c1cc2ccccc2o1,80 (inactive)
16,COc1ccc(NC(=O)CSc2nc(O)cc(=O)n2C)cc1,0 (inactive)
17,COc1cc(NC(=O)Cn2nc(C(F)(F)F)c3c2CCCC3)cc(OC)c1OC,280 (inactive)
18,CCOCCCN(Cc1ccco1)C(=O)c1cc2c(=O)[nH]c3ccc(C)cc3c2s1,0 (inactive)
19,COc1cccc(-c2nc(CS(=O)CC(=O)NCc3ccccc3Cl)c(C)o2)c1 (stereo not given),0 (inactive)
20,COC(=O)c1ccccc1NC(=O)C1CC(=O)N(c2ccccc2)C1 (stereo not given),0 (inactive)
21,CCOC(=O)Cc1csc(-n2sc3ccccc3c2=O)n1,0 (inactive)
22,O=C(NC1CCCc2ccccc21)C1CCN(C(=O)c2sccc2-n2cccc2)CC1 (stereo not given),40 (inactive)
23,COC(=O)[C@H](C)NC(=O)Nc1cccc(C)c1,0 (inactive)
24,CNC(=O)NC(=O)CSc1ncc(C(F)(F)F)cc1Cl,0 (inactive)
25,N#Cc1ccccc1OCC(=O)NC(N)=O,0 (inactive)

row,SMILES,luminescence
1,Cc1cc(NS(=O)(=O)c2ccc(NC(=O)C(C(C)C)N3C(=O)c4ccccc4C3=O)cc2)nc(C)n1 (stereo not given),0 (inactive)
2,CCOC(=O)COc1cccc2c(=O)n(CC(=O)N3CCc4ccccc43)ccc12,0 (inactive)
3,Cn1c(=O)c2c(nc(N3CCCCCC3)n2CCSc2nc3ccccc3o2)n(C)c1=O,0 (inactive)
4,O=C(Nc1ccc(Br)cc1F)C1CCCN(S(=O)(=O)c2cnc[nH]2)C1 (stereo not given),0 (inactive)
5,O=C(Nc1nccs1)c1nc(-c2ccccc2)n(-c2ccccc2)n1,280 (inactive)
6,Cc1csc2nc(CNC(=O)C3CC=CCC3C(=O)O)cn12 (stereo not given),0 (inactive)
7,COC(=O)c1ccccc1NC(=O)Nc1nnc(N2CCC(C)CC2)s1,0 (inactive)
8,CC(=O)Nc1nnc(-c2ccc(Cl)s2)o1,0 (inactive)
9,CCOC(=O)N1CCN(C(=O)C2CCCN(S(=O)(=O)c3cccnc3)C2)CC1 (stereo not given),0 (inactive)
10,O=C(CCc1ccccc1)Nc1ccc(F)cc1F,40 (inactive)
11,Cc1cccc(C)c1NC(=O)c1sccc1SCc1cccc(C(F)(F)F)c1,40 (inactive)
12,COC(=O)c1cc(COc2ccc3c4c(c(=O)oc3c2)CCCC4)c(C)o1,0 (inactive)
13,COc1ccc(OC)c(NC(=O)c2cn(C)c(=O)c3cc(OC)c(OC)cc23)c1,0 (inactive)
14,CC1(C)CC(=O)c2cc(OCC(=O)N3CCOCC3)ccc2O1,40 (inactive)
15,CC(C)C(NC(=O)c1cccs1)c1nnc(SCC(=O)Nc2nccs2)n1C (stereo not given),40 (inactive)
16,COC(=O)c1nn(-c2ccccc2)c(Cl)c1/C=N/OCc1ccc(Cl)cc1Cl,40 (inactive)
17,CC(C)CC(=O)Nc1ccc(S(=O)(=O)NCc2ccco2)cc1,0 (inactive)
18,CCOC(=O)C(C)Sc1nnc(Cc2cc(=O)[nH]c(=O)[nH]2)n1-c1ccc(OCC)cc1 (stereo not given),0 (inactive)
19,CC1CCCCC1NC(=O)c1ccc(CNc2c(N3CCCC3)c(=O)c2=O)cc1 (stereo not given),0 (inactive)
20,Cc1cnc(C(=O)Nc2cccc3cccnc23)cn1,40 (inactive)
21,CN1CCN(c2cc3c(c4c2[nH]c2ccccc24)C(=O)CC(C)(C)C3)CC1,40 (inactive)
22,Cc1cc(C(=O)CSc2nnc(-c3ccc(F)cc3)o2)c(C)n1CC1CCCO1 (stereo not given),0 (inactive)
23,CCOC(=O)/C(C#N)=C\c1ccc(N2CCN(C)CC2)cc1,0 (inactive)
24,CCOC(=O)C1CCN(C(=O)C2CCN(S(=O)(=O)c3cccc4cccnc34)CC2)CC1,0 (inactive)
25,Cc1n[nH]c(=S)c2nn(-c3ccccc3F)c(C)c12,0 (inactive)

row,SMILES,luminescence
1,Cn1c(C(=O)N2CCN(Cc3ccc4c(c3)OCO4)CC2)cc2c(=O)n(C)c3ccccc3c21,0 (inactive)
2,CCC(Cc1ccccc1)NC(=O)CN1C(=O)CSc2ncccc21 (stereo not given),0 (inactive)
3,OCCN1CCN(c2ncnc3ccc(Br)cc23)CC1,200 (inactive)
4,CC1=CC(C)(C)N(S(=O)(=O)c2ccc(F)cc2)c2ccccc21,0 (inactive)
5,COc1ccc(C(=O)Nc2cc3c(cc2C#N)OCO3)cc1S(=O)(=O)NCc1ccco1,0 (inactive)
6,CCOC(=O)c1c(C)nc2ccccc2c1C,40 (inactive)
7,CCc1nn(CC(=O)NCCCN2CCc3ccccc3C2)c(=O)c2cc3sccc3n12,0 (inactive)
8,COc1ccc(-n2nnnc2SCC#CCO)cc1,0 (inactive)
9,Cc1nnc(SCC(=O)NCc2ccco2)n1Cc1ccccc1,0 (inactive)
10,CC(C)OC(=O)CSc1nnc(-c2ccccc2)n1N,40 (inactive)
11,O=c1c2ccccc2nnn1CSc1nnc(-c2cccnc2)n1-c1ccccc1F,0 (inactive)
12,O=[N+]([O-])c1cc(-c2cnc3ccccc3n2)ccc1Oc1ccc(F)cc1,40 (inactive)
13,Cc1ccc(CN(C)C(=O)C2CCCN2C(=O)c2cccs2)o1 (stereo not given),320 (inactive)
14,CCn1cc(S(=O)(=O)CC(=O)Nc2cc(C)on2)c2ccccc21,0 (inactive)
15,CCCCN(C(=O)c1cnc2n(c1=O)CCS2)c1ccccc1,0 (inactive)
16,CCc1nc2c(cnn2-c2ccc(F)cc2)c(=O)n1-c1ccc(N2CCC(C)CC2)cc1,0 (inactive)
17,O=C(NCC(c1cccnc1)N1CCN(c2ccccc2F)CC1)c1ccco1 (stereo not given),0 (inactive)
18,CCC(C)NC(=O)CS(=O)Cc1nc(-c2cccc(OC)c2)oc1C (stereo not given),40 (inactive)
19,Cc1ccc(-c2nnc(SCc3nc(N)nc(Nc4ccccc4C)n3)n2N)cc1,0 (inactive)
20,O=C(NCc1ccco1)c1nnc(Cc2ccc(Cl)cc2)o1,0 (inactive)
21,CCOC(=O)C1=C(c2ccccc2)O/C(=C(\C(=O)OC)C(F)(F)F)S1,40 (inactive)
22,COc1ccc(C2N(C(=O)CN3CCOCC3)CCN2S(=O)(=O)c2ccccc2)cc1 (stereo not given),0 (inactive)
23,Cc1cccc(N2CCN(C(=O)CN3CCOc4ccccc43)CC2C)c1 (stereo not given),0 (inactive)
24,Cc1onc(-c2ccccc2Cl)c1C(=O)Nc1cccc(-c2nc3ncccn3c2C)c1,40 (inactive)
25,CC(=O)CC(c1ccccc1)S(=O)(=O)c1ccc(C)cc1 (stereo not given),40 (inactive)
